The text below walks through data of PubChem BioAssay (EPA / NIEHS).

Structures are written as SMILES. Several values for one entry are separate records, joined by “and”; a condition that tells them apart may be missing. Equal values may be shown once. Inconclusive results are not listed. Where a structure was tested more than once in an assay, its records may differ in their call. Activity calls are given as the source filed them. The calls were made as follows, unless noted: active = hit-call score of the fitted dose curve at least 0.9, where 1 is the maximum; inconclusive = response in the unintended direction; inactive = score below 0.9.

Read-out in assay [1]: Thyroid Hormone Responsive (THRSP), THRSP (gene 7069)
In words: LTEA_HepaRG_THRSP: Life Technologies and Expression Analysis (LTEA) Assay for Thyroid Hormone Responsive (THRSP) using HepaRG (AID 2283536; active = hit-call score of the fitted dose curve at least 0.9, where 1 is the maximum; inactive = score below 0.9). The settings on record: mRNA level, 48 h; actives raise or lower the signal. The method in brief: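 mRNA induction or loss relative to 0.5% DMSO vehicle was fitted bidirectionally across an eight-point curve whose highest exposure was 100 uM. Human HepaRG liver cells received chemicals in duplicate over 48 h before RNA extraction.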

Read-out in assay [2]: Cellular tumor antigen p53 (Homo sapiens) (UniProt P04637)
Kind of assay: LTEA_HepaRG_TP53: Life Technologies and Expression Analysis (LTEA) Assay for Tumor Protein P53 (TP53) using HepaRG (AID 2283537; active = hit-call score of the fitted dose curve at least 0.9, where 1 is the maximum; inactive = score below 0.9). The settings on record: mRNA level, 48 h; actives raise or lower the signal. Summed up:
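HepaRG, 48 h exposure, top 100 uM, half-log 8-point, 0.5% DMSO vehicle, duplicates. Read: TP53 mRNA by TaqMan qRT-PCR, normalised to ACTB/GAPDH/POLR2A; bidirectional fit vs DMSO.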

Read-out in assay [3]: UDP glucuronosyltransferase (UGT1A1), UGT1A1 (gene 54658)
In words: LTEA_HepaRG_UGT1A1: Life Technologies and Expression Analysis (LTEA) Assay for UDP glucuronosyltransferase (UGT1A1) using HepaRG (AID 2283538; active = hit-call score of the fitted dose curve at least 0.9, where 1 is the maximum; inactive = score below 0.9). The conditions noted are these: mRNA level, 48 h; actives raise or lower the signal. The method in brief:
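Differentiated human HepaRG cells in serum-free induction medium were exposed in duplicate for 48 h to eight half-log concentrations up to 100 uM in 0.5% DMSO. UGT1A1 mRNA was quantified by TaqMan qRT-PCR, normalized to ACTB, GAPDH and POLR2A, and fitted bidirectionally against DMSO.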

Read-out in assay [4]: UDP glucuronosyltransferase (UGT1A6), UGT1A6 (gene 54578)
Kind of assay: LTEA_HepaRG_UGT1A6: Life Technologies and Expression Analysis (LTEA) Assay for UDP glucuronosyltransferase (UGT1A6) using HepaRG (AID 2283539; active = hit-call score of the fitted dose curve at least 0.9, where 1 is the maximum; inactive = score below 0.9). The settings on record: mRNA level, 48 h; actives raise or lower the signal. The method in brief: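 Expression was quantified by TaqMan qRT-PCR on Fluidigm arrays with ACTB/GAPDH/POLR2A normalization and bidirectional fitting against 0.5% DMSO. HepaRG cells (~100,000/well) were treated in duplicate for 48 h at eight half-log concentrations up to 100 uM in serum-free induction medium.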

Read-out in assay [5]: X-box binding protein 1 (XBP1), XBP1 (gene 7494)
In words: LTEA_HepaRG_XBP1: Life Technologies and Expression Analysis (LTEA) Assay for X-box binding protein 1 (XBP1) using HepaRG (AID 2283540; active = hit-call score of the fitted dose curve at least 0.9, where 1 is the maximum; inactive = score below 0.9). The settings on record: mRNA level, 48 h; actives raise or lower the signal. The method in brief:
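XBP1 transcript by qRT-PCR (housekeeping-normalized: ACTB, GAPDH, POLR2A) after 48 h chemical treatment of HepaRG cells, 8-point half-log series topping at 100 uM, vehicle 0.5% DMSO. Gain and loss of signal fitted relative to DMSO.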

A short description of assay [6]: LTEA_HepaRG_LDH_cytotoxicity: Cytotoxicity Assessment in the Life Technologies and Expression Analysis (LTEA) Assay (AID 2283563).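 As to AC50: LDH activity released into spent culture medium as a marker of cell death.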 The method in brief: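 LDH release into culture medium read after 48 h chemical treatment of HepaRG cells. Duplicate wells, eight-point half-log series topping at 100 uM, 0.5% DMSO vehicle and baseline.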
A short description of assay [7]: ATG_XTT_Cytotoxicity: Cytotoxicity Assessment in the Attagene TRANS-FACTORIAL HepG2 Assay (AID 2283584).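 As to AC50: cells exposed to compound for 24 h before reading; active means loss of viability signal versus DMSO baseline.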 The method in brief:
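Viability endpoint from XTT after 24 h chemical exposure of reporter-transfected human HepG2 liver cells; signal loss fitted relative to DMSO negative control.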

Assay [8] deals with Cellular tumor antigen p53 (Homo sapiens) (UniProt P04637). Kind of assay: TOX21_p53_BLA_p2_ratio: Tox21 HCT-116 p53 Agonism Beta-lactamase Assay, Ratio, Phase 2 (AID 2283592). The method in brief:
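Gain-of-signal p53 agonism was scored from the beta-lactamase FRET ratio (460/530 nm, 405 nm excitation) in HCT116 cells treated 16 h at 37C, 5% CO2, with DMSO serving as negative control and baseline.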

A short description of assay [9]: TOX21_p53_BLA_p2_viability: Viability Assessment in the Tox21 HCT-116 p53 Agonism Beta-lactamase Assay, Phase 2 (AID 2283591).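 Also: compound exposure lasted 16 h at 37 °C; actives lower the ATP signal meaning cytotoxicity.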 Summed up:
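Cytotoxicity readout: CellTiter-Glo ATP luminescence, 30 min at room temperature, after the beta-lactamase read. Cells were HCT116 exposed 16 h at 37C to compounds pin-transferred at 217-fold dilution from DMSO stocks.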

A short description of assay [10]: TOX21_p53_BLA_p3_viability: Viability Assessment in the Tox21 HCT-116 p53 Agonism Beta-lactamase Assay, Phase 3 (AID 2283593).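 Also: cells exposed to compound for 16 h before reading.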 Summed up: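 Cellular ATP was quantified by CellTiter-Glo luminescence, read after 30 min at room temperature. Beforehand, HCT116 cells (4000/well) received compound 5 h post-seeding, 217-fold diluted from DMSO, then incubated 16 h at 37C.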

Sequence of Cellular tumor antigen p53 (Homo sapiens) (P04637 whole entry, looked up): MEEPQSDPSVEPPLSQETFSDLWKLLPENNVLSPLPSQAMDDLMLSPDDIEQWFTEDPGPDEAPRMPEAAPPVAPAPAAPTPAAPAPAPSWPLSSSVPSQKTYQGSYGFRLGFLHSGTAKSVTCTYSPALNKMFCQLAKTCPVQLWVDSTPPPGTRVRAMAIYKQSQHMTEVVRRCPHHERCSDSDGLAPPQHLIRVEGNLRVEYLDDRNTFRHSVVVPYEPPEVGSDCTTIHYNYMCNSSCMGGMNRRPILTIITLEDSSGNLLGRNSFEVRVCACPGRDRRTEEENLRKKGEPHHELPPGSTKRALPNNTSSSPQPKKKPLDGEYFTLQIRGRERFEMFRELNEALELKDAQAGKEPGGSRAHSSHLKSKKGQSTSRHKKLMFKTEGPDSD

On to `Cc1cccc(C)c1N`, for which the call in [1], in assay [2], in assay [3], in assay [4], in [5] and in [6] was inactive. For the same molecule, the call in assay [7] and in [8] was inactive.

For the molecule `CCCN(CCC)N=O`, the molecule was called inactive in [1], in [2], in [3], in assay [4], in assay [5] and in assay [6]. The molecule was classed as inactive in assay [7], in [9], in assay [8] and in assay [10].

In the case of `CCCCCCOC(=O)c1ccccc1C(=O)OCCCCCC`, the molecule was classed as inactive in [1], in [2], in assay [4], in assay [5], in assay [6] and in assay [7]. Also, the molecule was called inactive in assay [10]. The AC50 in [3] is 62 µM (active).

Take `COS(=O)(=O)OC`: the molecule was called inactive in assay [1], in assay [2], in [3], in assay [4], in assay [5] and in assay [6]. The call in assay [9], in [8] and in [10] was inactive.

As to `CCCCCCCCCC[N+](C)(C)CCCCCCCCCC`, the AC50 in assay [1] is 24.5 µM (active); in [4] it was 50 µM (active); in assay [6], 36.6 µM (active); in assay [7] it was 18.5 µM (active); in assay [9], 36.4 µM (active) and 33.1 µM (active); in assay [8], 65.1 µM (active) and 39.6 µM (active). Moreover, the AC50 in [10] is 64 µM (active) and 27.4 µM (active). Also, the result in assay [2] and in assay [3] was inactive.

Take `ClC1=C(Cl)[C@]2(Cl)[C@@H]3[C@H]4C[C@H]([C@@H]5O[C@H]45)[C@@H]3[C@@]1(Cl)C2(Cl)Cl`: the AC50 in assay [1] is 93 µM (active); in assay [3], 2.04 µM (active). Besides, the molecule was classed as inactive in assay [2], in [4], in assay [6], in assay [9] and in assay [10].

Turning to `Clc1ccc(C(Cl)(Cl)Cl)cc1`, the molecule was classed as inactive in assay [1], in assay [2], in assay [3], in [4], in assay [6] and in [7]. Further, the molecule was classed as inactive in [9], in assay [8] and in [10].

As to `COc1ccc(O)c(C(C)(C)C)c1`, the outcome in assay [1], in assay [2], in [3], in [4], in assay [6] and in assay [7] was inactive. Also, the result in assay [8] and in [10] was inactive.

With `OCC(O)CO`, the call in assay [7], in assay [9], in assay [8] and in assay [10] was inactive.

Regarding `c1ccc(-c2ccccc2)cc1`, the call in [1], in assay [2], in [3], in assay [4], in assay [6] and in assay [9] was inactive. The outcome in assay [8] and in [10] was inactive.

With `Oc1ccc(Cl)cc1Cl`, the result in assay [1], in assay [2], in assay [3], in [4], in [6] and in [9] was inactive. For the same molecule, the result in assay [8] and in assay [10] was inactive.

Consider `Cc1cc(-c2ccc(N)c(C)c2)ccc1N`, for which the molecule was called inactive in assay [1], in assay [2], in assay [4], in assay [6], in [9] and in assay [8]. Besides, the AC50 is 26.7 µM (active) in [3] and 87.2 µM (active) in [8].

Consider `CC(C)C(=O)OCC(C)(C)C(OC(=O)C(C)C)C(C)C` (stereo unspecified), for which the result in [1], in [2], in [3], in assay [4], in assay [6] and in [7] was inactive. For the same molecule, the outcome in assay [8] was inactive. For the same molecule, the AC50 in assay [10] was 46.4 µM (active).

On to `O=C(NC(=O)c1cc(F)c(F)cc1Cl)Nc1cc(F)ccc1N1CCC(C(=O)O)CC1`, for which the outcome in assay [1], in assay [2], in assay [3], in assay [4], in assay [6] and in assay [9] was inactive. For the same molecule, the outcome in [8] and in assay [10] was inactive.

For `O=NN(c1ccccc1)c1ccccc1`, the result in assay [1], in [2], in [3], in assay [4], in [9] and in assay [8] was inactive.

As to `Nn1cnnc1`, the molecule was called inactive in assay [1], in assay [2], in assay [3], in assay [4], in assay [6] and in assay [7]. Also, the result in [9], in [8] and in [10] was inactive.

In the case of `O=C(O)C(F)(F)C(F)(F)C(F)(F)C(F)(F)C(F)(F)C(F)(F)C(F)(F)C(F)(F)C(F)(F)F`, the AC50 in assay [1] was 15.6 µM (active); in [3] it was 36.2 µM (active); in assay [4], 38.6 µM (active); in assay [6] it was 63.4 µM (active). Further, the result in [7], in assay [9], in assay [8] and in [10] was inactive.

Turning to `Sc1ccccc1`, the result in assay [7] was inactive.

In general, AC50 refers to the concentration giving half of the maximal activity seen.
